Measurements reported in PubChem BioAssay (NCI).
This is part of a sample that, as a whole, favours compounds with a hit. Of some 83,000 tested, about 20% had one in any assay.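 Each cell line was grown in a 96-well plate and treated with one concentration of compound for 48 hours. Values below 10 were considered active.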 The source made the active and inactive calls.

Assays:
Test in all cases: NCI-60 one-dose screen, 48 h (100 = growth as untreated, 0 = no growth, -100 = all killed)
[1] = system: HCT-15 colon; conditions: 10 µM unless noted
[2] = system: SNB-75 CNS; conditions: 10 µM unless noted
[3] = system: SNB-19 CNS; conditions: 10 µM unless noted
[4] = system: U251 CNS; conditions: 10 µM unless noted
[5] = system: PC-3 prostate; conditions: 10 µM unless noted
[6] = system: SK-MEL-5 melanoma; conditions: 10 µM unless noted
[7] = system: UACC-62 melanoma; conditions: 10 µM unless noted
[8] = system: LOX IMVI melanoma; conditions: 10 µM unless noted
[9] = system: SK-MEL-28 melanoma; conditions: 10 µM unless noted
[10] = system: SK-MEL-2 melanoma; conditions: 10 µM unless noted
[11] = system: EKVX NSCLC; conditions: 10 µM unless noted
[12] = system: SN12C renal; conditions: 10 µM unless noted
[13] = system: UO-31 renal; conditions: 10 µM unless noted
[14] = system: TK-10 renal; conditions: 10 µM unless noted
[15] = system: ACHN renal; conditions: 10 µM unless noted
[16] = system: CAKI-1 renal; conditions: 10 µM
[17] = system: A498 renal; conditions: 10 µM unless noted
[18] = system: CCRF-CEM leukemia; conditions: 10 µM unless noted
[19] = system: MOLT-4 leukemia; conditions: 10 µM unless noted
[20] = system: HT29 colon; conditions: 10 µM unless noted

Measured: growth

CCN(CC)Cc1c(-c2cccc(OC(F)(F)F)c2)[nH]c2ccc(N3CCCC3)cc2c1=O
inactive: [1] 90.1% | [2] 88.1% | [3] 90.6% | [4] 99.6% | [5] 90.5% | [6] 98.3% | [7] 82.7% | [8] 90.9% | [9] 92.2% | [10] 106% | [11] 90.6% | [12] 93.3% | [13] 77.7% | [14] 124% | [15] 98.4% | [16] 77.3% | [17] 104% | [18] 98.4% | [19] 69.4%

O=C1NC(=O)c2c1c1c3ccccc3ccc1c1[nH]c3ccccc3c21
active: [2] -7.05% | [3] 3.4% | [5] 1.07% | [6] -18.1% | [10] -12.5% | [13] -4.64% | [14] -4.05% | [15] -2.53% | [16] 4.16% | [17] -36.3% | [18] 9.91% | [19] 3.16%
inactive: [20] 13.4% | [4] 11.1% | [7] 15.2% | [9] 18.9% | [11] 11.1% | [12] 17.3%

COc1ccc(CCN2C(=O)CSC2=S)cc1OC
inactive: [20] 109% | [2] 112% | [3] 99.9% | [4] 99.5% | [5] 91.2% | [6] 85.2% | [7] 97% | [8] 56.6% | [9] 102% | [11] 103% | [12] 93% | [13] 83% | [14] 55.6% | [15] 100% | [16] 84.6% | [18] 63% | [19] 88.7%

CCN1C(=O)N(CC)C2SC(N/N=C/c3ccccc3)=NC21 (stereo not drawn)
inactive: [2] 37.4% | [3] 27.3% | [4] 17.1% | [5] 28% | [6] 12.1% | [7] 37% | [8] 17.3% | [9] 58.1% | [12] 34.4% | [13] 54.6% | [14] 81.3% | [15] 36% | [16] 40.1% | [18] 16.7% | [19] 21.4%
active: [20] -0.975% | [10] 9.45% | [17] -19.2%

O=C(Nc1ccc(Cl)cc1)Nc1nc2ccc([N+](=O)[O-])cc2s1
inactive: [3] 11.5%
active: [20] 1.88% | [4] -11% | [5] -7.8% | [6] -83.7% | [7] -30.2% | [9] -12.3% | [10] -40.8% | [11] 4.04% | [12] -0.314% | [14] -20.5% | [15] 0.28% | [16] -16.5% | [18] 4.8% | [19] -7.74%

Cc1ccc(-c2nnc3sc(C4=Cc5ccccc5OC=C4)nn23)cc1
inactive: [20] 101% | [2] 79.1% | [3] 92.1% | [4] 96.6% | [6] 92.2% | [7] 91.6% | [8] 116% | [9] 97.1% | [10] 104% | [11] 99.4% | [12] 97.3% | [13] 87.3% | [14] 89.1% | [15] 105% | [16] 79.6% | [17] 61.6% | [18] 105% | [19] 82.8%

CNC(=O)c1cc(Oc2ccc3nc(NC(=O)c4cccc(C(F)(F)F)c4)sc3c2)ccn1
inactive: [20] 106% | [2] 90.7% | [3] 93.3% | [4] 104% | [5] 102% | [6] 101% | [7] 85% | [8] 99.3% | [9] 89.8% | [11] 101% | [12] 96% | [13] 99.1% | [14] 116% | [15] 102% | [16] 93.6% | [17] 87.3% | [18] 109% | [19] 107%

N#Cc1c(-c2ccccc2)cc(-c2c[nH]c3ccccc23)nc1-c1c[nH]c2ccccc12
inactive: [20] 103% | [2] 81.2% | [3] 97.6% | [4] 94.3% | [5] 92.4% | [6] 99.2% | [7] 94.9% | [8] 100% | [9] 110% | [10] 97.7% | [11] 83.1% | [12] 95.6% | [13] 68.3% | [14] 124% | [15] 96.4% | [16] 87.3% | [17] 98.7% | [18] 103% | [19] 102%

CCOC(=O)CC(=O)CSC1=NC2C(NN1)N(C)C(=O)N2C (stereo not drawn)
inactive: [20] 62.9% | [2] 99% | [3] 97.4% | [4] 98.6% | [5] 89.4% | [6] 99.6% | [7] 89.4% | [8] 92.9% | [9] 89.3% | [11] 56.2% | [12] 91.6% | [13] 57.2% | [14] 104% | [15] 82.6% | [16] 88.5% | [17] 118% | [18] 38.8%

CCN1C(=O)N(CC)C2SC(N/N=C/c3ccc(F)cc3)=NC21 (stereo not drawn)
inactive: [2] 38.2% | [3] 28.1% | [4] 15% | [5] 30.3% | [6] 15.3% | [7] 33.6% | [8] 14.1% | [9] 58.9% | [10] 17.2% | [12] 33.6% | [13] 50.3% | [14] 88.3% | [15] 37.3% | [16] 31.7% | [18] 23.2% | [19] 23.8%
active: [20] 3.77% | [17] -22.4%

CCn1c2ccc(/C=N/OCCCN(C)C)cc2c2cc(/C=N/OCCCN(C)C)ccc21
inactive: [2] 82.8% | [3] 59.3% | [5] 32.4% | [7] 10.6% | [10] 125% | [11] 48.6% | [12] 63.6% | [14] 132% | [17] 54.1%
active: [20] -58.8% | [4] -30.9% | [6] -95.6% | [8] -91.8% | [9] -33.8% | [13] -90.4% | [15] -15.5% | [16] -16.5% | [18] 9.36% | [19] 0.746%

CS(=O)c1nccc(-c2c(-c3ccc(F)c(OCc4ccccc4)c3)nc3sccn23)n1 (stereo not drawn)
inactive: [20] 89.5% | [2] 95.4% | [3] 93.3% | [4] 105% | [5] 54.1% | [6] 100% | [7] 93.6% | [8] 81.7% | [9] 55.5% | [11] 83% | [12] 97.4% | [13] 94.9% | [14] 106% | [15] 82.6% | [16] 89.3% | [17] 94.2% | [18] 76.4% | [19] 32.2%

C=C1C(=O)O[C@@H]2C[C@@H](C)[C@H](OC)CC(=O)[C@](C)(OC(C)=O)C[C@H](OC(=O)/C(C)=C\C)[C@@H]12
inactive: [20] 59.5% | [2] 78.7% | [3] 99.1% | [4] 91.5% | [5] 83.6% | [8] 84.4% | [10] 87.5% | [11] 83.9% | [13] 72.4% | [14] 55.9% | [16] 41.3% | [17] 150% | [19] 38.1%
active: [15] 5.58% | [18] -12.7%

Cc1ccc(Cc2cnc(NC(=O)/C(C#N)=C/c3ccc(-c4ccc(Cl)cc4)o3)s2)cc1
inactive: [20] 97.1% | [2] 94.9% | [3] 106% | [4] 102% | [5] 87.6% | [6] 92.4% | [7] 95.4% | [8] 81.3% | [9] 103% | [11] 92.7% | [12] 97.4% | [13] 90.1% | [14] 120% | [15] 97.4% | [16] 83.8% | [18] 98.4% | [19] 103%

CN(C)c1ncc(/C=C2\SC(=S)N(Cc3ccccc3Cl)C2=O)s1
inactive: [20] 88.8% | [2] 88.1% | [3] 78.6% | [4] 42% | [5] 91.1% | [6] 101% | [7] 94.6% | [8] 69.2% | [9] 104% | [10] 86% | [11] 81.7% | [12] 68.7% | [13] 47.7% | [14] 96.7% | [15] 76.2% | [16] 79.1% | [18] 77.3% | [19] 82%

C=CCn1c(SCC(=O)Nc2cccc(C(=O)/C=C/c3ccccc3)c2)nc2ccccc2c1=O
inactive: [20] 14.7% | [2] 82.1% | [3] 77.1% | [4] 46.7% | [5] 77.4% | [7] 86.3% | [8] 24.4% | [9] 95.4% | [11] 99.3% | [12] 91.1% | [13] 67.4% | [14] 116% | [15] 93.9% | [16] 80.1% | [17] 92.9% | [18] 72.1%

Cc1ccc(-c2csc(N/N=C/c3nc4ccccc4n3C3CC3)n2)cc1
active: [6] 5.51% | [15] 1.34% | [18] -20.9%
inactive: [20] 92.2% | [2] 22% | [3] 81.2% | [4] 43.8% | [5] 61.6% | [7] 95.1% | [9] 103% | [10] 74.7% | [11] 97.5% | [12] 82.8% | [13] 16.1% | [14] 141% | [16] 77.9% | [17] 78.3% | [19] 37.3%
